Screens (PubChem BioAssay)
KDM5B inh – KDM5B demethylase inhibition. KDM5B demethylase, FDH-coupled NADH fluorescence (FDH is formaldehyde dehydrogenase). 220,000 compounds, 2.6% hits. Q9UGL1. Potency, µM (doses to about 57.7 µM), usual class: inhibitors; active means well fitted inhibition curve with a large enough effect; further: 0% is about no effect; nearly all actives have a fitted effect of over 70% in size
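Here, H3K4me3 peptide (12.5 µM in substrate mix) is demethylated by KDM5BΔAP, 200 nM final, after 10 min compound exposure. Formaldehyde product is coupled through FDH (0.25 U/mL in mix) to NADH fluorescence; 30-min ΔRFU feeds dose-response curves.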
* = called active by the depositor. Only a selection was taken, and hits are over-represented in it overall. Potency means the concentration at half of the fitted maximal effect.

COc1ccc2[nH]c3c(c2c1)CCN(C)C31CCN(C(=O)c2cccc(C)c2)CC1 was read as KDM5B inh inactive.
`CN(C)C[C@@H]1CN(c2ncccn2)C[C@H]1NC(=O)c1ccncc1` gave KDM5B inh 25.1µM*.
O=C(Nc1ccccc1)c1cnc2n1CCN(Cc1ccc3[nH]ccc3c1)CC2 was read as KDM5B inh inactive.
Screening NC(=O)COc1ccc(C(=O)NCC2(c3ccccc3)CCC2)cc1 returned KDM5B inh inactive.
For CCn1nccc1C(=O)N1CCC(N2C(=O)[C@H](OC)[C@@H]2c2ccncc2)CC1 the results were KDM5B inh inactive.
For COC(=O)c1ccccc1NS(=O)(=O)c1cc2c(cc1C)N(C)CCO2 the results were KDM5B inh inactive.
COc1ccc(-c2nnc3n2CCN(C(=O)Nc2ccc(Cl)cc2)C3)cc1 was read as KDM5B inh inactive.
`CCc1noc(-c2cccn3c(CNC(=O)c4ccccc4F)nnc23)n1` gave KDM5B inh 31.6µM*.
CSc1nc(C)c(CCC(=O)NC(C)c2ccc(F)c(F)c2)c(C)n1 (stereo not given) was read as KDM5B inh inactive.
`O=C(C(=O)N1CCC(c2cc(Cc3ccccc3)[nH]n2)CC1)c1cccnc1` gave KDM5B inh inactive.
For COCCNc1ncc(-c2ccsc2)c2c1OCC2 the results were KDM5B inh 35.5µM*.
For NC(=O)c1cn(CC(=O)NCCc2cccc3ccccc23)c2ccccc12 the results were KDM5B inh inactive.
COc1ccc(C2Cn3cnc(C(=O)N4CCC(C(=O)Nc5ccc(C)c(F)c5)CC4)c3CO2)cc1 (stereo not given) was read as KDM5B inh inactive.
COc1ccc(CCC(=O)N2[C@@H]3CC[C@H]2CC(NC(=O)c2ccc(F)cc2)C3)cc1 (stereo not given in full) was read as KDM5B inh inactive.
Screening COCCNC(=O)Cc1nn(C)c(=O)c2ccccc12 returned KDM5B inh inactive.
For O=C1N[C@@H]2CCN(C(=O)COc3ccccc3)[C@@H]2C(=O)N1c1ccc(Oc2ccccc2)cc1 the results were KDM5B inh inactive.
For CC(=O)N1CCC[C@H]1C(=O)N1CCc2nc(C)nc(NC3CC3)c2CC1 the results were KDM5B inh inactive.
Cc1ccccc1-c1cc2c(ccn2C)c(C(=O)NCCc2cnc[nH]2)n1 was read as KDM5B inh 39.8µM*.
C#CC[N+](C)(C)CCN1C(=O)C2C3C=CC(C3)C2C1=O (stereo not given) was read as KDM5B inh inactive.
For O=C(CCc1nc2sc3c(c2c(=O)[nH]1)CCC3)NCc1cccc(C(F)(F)F)c1 the results were KDM5B inh inactive.
For O=C(Nc1ccc(Br)cc1)c1nc2ccccc2nc1N1CCCC1 the results were KDM5B inh inactive.
For COC(=O)CNC(=O)c1nc(C(C)(C)C)c2ccccn12 the results were KDM5B inh 126µM*.
`Cc1cc(C)n(Cc2ccc(C(=O)NN)o2)n1` gave KDM5B inh inactive.
For Cc1ccc(OCC(O)Cn2c(N(C)Cc3ccccc3)nc3c2c(=O)[nH]c(=O)n3C)cc1 (stereo not given) the results were KDM5B inh inactive.
`CCc1noc(-c2nc(-c3ccc(OC)c(OC)c3)no2)n1` gave KDM5B inh inactive.
Cc1cccc(OCC(=O)N[C@@H]2CN(c3ncccn3)C[C@H]2CN(C)C)c1 was read as KDM5B inh 22.4µM*.
`NC(N)=N/N=C/C(Br)=C/c1ccccc1` gave KDM5B inh inactive.
For Cc1cc(-c2ccc(S(=O)(=O)N3CCN(c4cc(Cl)ccc4C)CC3)s2)on1 the results were KDM5B inh inactive.
COc1ccccc1CNc1nc(-c2ccc(CN(C)C(C)=O)cc2)cs1 was read as KDM5B inh inactive.
For CCC(C)C(=O)Nc1c(C(=O)OC)n(CC2CCCO2)c2ncc(NC(C)CCO)cc12 (stereo not given) the results were KDM5B inh 6.31µM*.
`Cn1c(=O)c2c(nc(NCCc3ccc(F)cc3)n2Cc2ccc(Cl)cc2)n(C)c1=O` gave KDM5B inh inactive.
`Cn1cccc1C(=O)NCc1nnc2ccc(-c3ccccc3)nn12` gave KDM5B inh inactive.
`COc1cc(/C=N/OCCOc2ccc(C)cc2)cc(Cl)c1OC` gave KDM5B inh inactive.
For COc1ccc(C(=O)N2CC[C@@H]3COCCN(Cc4cccnc4)[C@@H]3C2)c(OC)c1 the results were KDM5B inh inactive.
For CC(C)NC(=O)c1cnc2c(c1)N(C(=O)Cc1ccc(C(C)C)cc1)CCC2 the results were KDM5B inh inactive.
`CC(C)NC(=O)N[C@H]1C[C@H]2C(=O)NC[C@@H](CCC(=O)NC3CC3)N2C1` gave KDM5B inh inactive.
COCCNc1ncccc1-c1noc([C@@H]2CCCN2C2CCC2)n1 was read as KDM5B inh 31.6µM*.
`Cc1noc(C)c1CO[C@@H]1COCC[C@H]1NC(=O)c1cccc(=O)[nH]1` gave KDM5B inh 17.8µM*.
COc1cccc(CC(=O)NCc2nnc3ccc(-c4ccccc4)nn23)c1 was read as KDM5B inh inactive.
For COC(=O)C1C(C(=O)OC)C2(OC(c3ccccc3)=CC2=O)C12OC(c1ccccc1)=CC2=O (stereo not given) the results were KDM5B inh inactive.
For O=C(NC1CCCCCC1)c1nc(-c2ccccc2)n(-c2ccccc2)n1 the results were KDM5B inh inactive.
Screening O=c1c2nc(-c3ccncc3)ccc2ncn1-c1ccccc1 returned KDM5B inh inactive.
For COc1ccc(NC(=O)Cn2nc3c(cc2=O)CCCC3)cn1 the results were KDM5B inh inactive.
Cc1noc(C)c1-c1cc2c(cc(C)n2CCN(C)C)c(-c2ccsc2)n1 was read as KDM5B inh 31.6µM*.
O=S(=O)(c1ccc(SCc2nnc(-c3ccccc3)o2)nc1)N1CCCC1 was read as KDM5B inh inactive.
`CC1(C)CNC(=O)c2nc(CCN3CCCc4ccccc43)[nH]c2C1` gave KDM5B inh 15.8µM*.
CCC(C)NC(=O)C(NC(=O)c1ccccc1F)C1CCN(C(=O)c2ccc(OC)cc2)CC1 (stereo not given) was read as KDM5B inh inactive.
`COc1cccc(CNC(=O)c2ccc(C(F)(F)F)cc2)c1` gave KDM5B inh inactive.
For Nc1nc2c(c(=O)[nH]1)CCN(C(=O)CC(c1ccccc1)c1ccco1)C2 (stereo not given) the results were KDM5B inh 17.8µM*.
`O=C(CCc1cc(Cl)no1)NCCc1noc(-c2ccccc2)n1` gave KDM5B inh inactive.
`c1ccc(-c2cn3c4ccccc4nc3n2CCN2CCCCC2)cc1` gave KDM5B inh inactive.
`CN1CCCC2(CCN(C(=O)CCCOc3ccccc3)C2)C1=O` (stereo not given) gave KDM5B inh inactive.
For Cn1cnc(CN2CCNc3cc(Nc4ccccc4)ncc3C2)c1 the results were KDM5B inh inactive.
Screening COCCC1(NS(C)(=O)=O)CCN(C(=O)c2ccc(C)nc2)CC1 returned KDM5B inh inactive.
For Cn1ccc2c(C(=O)NCCc3cnc[nH]3)nc(-c3ccc([S+](C)(=O)[O-])cc3)cc21 the results were KDM5B inh inactive.
O=C(NCC1CC1)c1ccnc(-c2nnc3ccc(Nc4ccccc4)nn23)c1 was read as KDM5B inh inactive.
Cc1ccc(-c2n[nH]c(-c3ccccn3)n2)cc1 was read as KDM5B inh inactive.
